{"source": "PubChem BioAssay AID620", "about": "(Sanford-Burnham Center for Chemical Genomics, 2007)", "note": "The whole screen tested about 87,000 compounds, of which about 360 (0.41%) were called active. Only a selection was taken, and actives are over-represented in it overall. A number with no mark means an inactive call. No stated cut-off is given here; in the data, active means cytotoxicity above about 50%; inactive means the rest.", "data": [{"experiment": "cytotoxicity in HT1080 fibrosarcoma cells, cell-based, fluorescence readout (AID 620);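 further: cells exposed to compound overnight then 4 h with Alamar Blue; 0% = vehicle DMSO and 100% = killing control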", "details": "HT1080 viability, at 10 µM, hits give high values", "values": [{"molecule": "Cc1ccc(C(C#N)c2ccc3c(C(F)(F)F)cc(C(F)(F)F)nc3n2)cc1", "note": "(stereo not drawn)", "cytotoxicity": "-12.2%"}, {"molecule": "CCOC(=O)CS(=O)(=O)c1nc(-c2ccc(F)cc2)cc(C(F)(F)F)n1", "cytotoxicity": "56.6% (active)"}, {"molecule": "Cc1cc(C)n(Cc2ccccc2F)c(=O)c1C#N", "cytotoxicity": "4.8%"}, {"molecule": "CC(=O)c1ccc(OC(C)C)c(CN2CCCCC2)c1", "cytotoxicity": "1.8%"}, {"molecule": "CC(=O)c1ccc(Oc2cc(C)nc(-n3nc(C)cc3C)n2)cc1", "cytotoxicity": "50.3% (active)"}, {"molecule": "COc1ccc(CCNS(=O)(=O)c2ccc3c(c2)oc(=O)n3C)cc1OC", "cytotoxicity": "3.2%"}, {"molecule": "CC(C)Nc1oc(Cc2cccc3ccccc23)nc1C#N", "cytotoxicity": "4.7%"}, {"molecule": "CCOc1ccccc1NC(=O)N1CCC(c2nc3ccccc3[nH]2)CC1", "cytotoxicity": "2.8%"}, {"molecule": "O=C(OCC(=O)N1CCN(c2ccccc2)CC1)C1=COCCO1", "cytotoxicity": "-8.1%"}, {"molecule": "Cn1c(SCc2cc(=O)[nH]c3ccccc23)nnc1-c1ccc(Br)cc1", "cytotoxicity": "6%"}, {"molecule": "Cc1ccc2c(C)c(C(=O)Nc3nnc(C)s3)oc2c1", "cytotoxicity": "1.1%"}, {"molecule": "O=C1CC(c2ccncc2)c2cc3c(cc2N1)OCCO3", "note": "(stereo not drawn)", "cytotoxicity": "5.6%"}, {"molecule": "Cn1c(=O)c2c(-c3ccccc3)n(-c3ccccc3O)cc2n(C)c1=O", "cytotoxicity": "35.8%"}, {"molecule": "CCCOCCOC(=O)c1[nH]c2c(c1C)C(=O)CC(c1cc(OC)ccc1OC)C2", "note": "(stereo not drawn)", "cytotoxicity": "1.3%"}, {"molecule": "Cc1c(NC(=O)CSc2nc3ccccc3n2C)c(=O)n(-c2ccccc2)n1C", "cytotoxicity": "2.7%"}, {"molecule": "CCc1cccc(CC)c1NC(=O)CN1CC(C)SC1=NC1CCCCC1", "note": "(stereo not drawn)", "cytotoxicity": "-4.4%"}, {"molecule": "COc1ccc(S(=O)(=O)Nc2cc(Cl)ccc2OC)cc1", "cytotoxicity": "70.9% (active)"}, {"molecule": "O=C(CSc1nnc(-c2cccs2)o1)c1cccs1", "cytotoxicity": "25.4%"}, {"molecule": "O=C(OCC#CCSc1nnc(-c2ccc([N+](=O)[O-])cc2)o1)c1cccs1", "cytotoxicity": "-10.8%"}, {"molecule": "Cc1c(C(=O)OCCOC(C)C)[nH]c2c1C(=O)CC(c1ccco1)C2", "note": "(stereo not drawn)", "cytotoxicity": "66.2% (active)"}, {"molecule": "CNC(=O)CN1C(=O)CSc2ncccc21", "cytotoxicity": "-11.8%"}, {"molecule": "Nc1nonc1C(=O)NCCNCc1ccccc1OCc1ccccc1F", "cytotoxicity": "0.5%"}, {"molecule": "CC(C)C[C@H](NC(=O)N1CCN(c2ccccc2)CC1)C(=O)O", "cytotoxicity": "6.2%"}, {"molecule": "Cc1csc(NC(=O)CN2C(=O)C3CC=CCC3C2=O)n1", "note": "(stereo not drawn)", "cytotoxicity": "-13.5%"}, {"molecule": "Cc1ccc2c(c1)c(=O)c1c3n2CCN(C(=O)CCl)C3CC1", "note": "(stereo not drawn)", "cytotoxicity": "102% (active)"}, {"molecule": "Cc1cccc(NC(=O)c2ccc(S(=O)(=O)N(C)C)cc2)n1", "cytotoxicity": "36.5%"}, {"molecule": "O=C1C2CC=C(Cl)CC2C(=O)N1c1ncn[nH]1", "note": "(stereo not drawn)", "cytotoxicity": "-1.3%"}, {"molecule": "CC1=CC(C)(C)Nc2ccc(OC(=O)CN3C(=O)C4CCCCC4C3=O)cc21", "note": "(stereo not drawn)", "cytotoxicity": "-1%"}, {"molecule": "COc1cc([C@@H]2c3cc4c(cc3[C@H](O)[C@H]3COC(=O)[C@H]23)OCO4)cc(OC)c1OC", "cytotoxicity": "68.5% (active)"}, {"molecule": "Cc1c(C(=O)OCC(C)C)[nH]c2c1C(=O)CC(c1cccs1)C2", "note": "(stereo not drawn)", "cytotoxicity": "66% (active)"}, {"molecule": "COc1ccc(N/N=C(/Oc2ccc([N+](=O)[O-])cc2)C(C)=O)cc1", "cytotoxicity": "5.4%"}, {"molecule": "COc1cc(OC)cc(-c2nnc(SCC(=O)N3CCCC3)o2)c1", "cytotoxicity": "9%"}, {"molecule": "CC(=O)OC(Cn1ccnc1)c1ccccc1", "note": "(stereo not drawn)", "cytotoxicity": "7.8%"}, {"molecule": "COCCNC(=O)CN(Cc1ccc2c(c1)OCO2)C(=O)CCC(=O)Nc1nccs1", "cytotoxicity": "-8.1%"}, {"molecule": "COC1(OC)N=C(N)C2(C#N)C(c3cccc(Oc4ccccc4)c3)C12C#N", "note": "(stereo not drawn)", "cytotoxicity": "0.4%"}, {"molecule": "COc1ccc(C2C3=C(CC(C)(C)CC3=O)Oc3ncn(CCCn4ccnc4)c(=N)c32)cc1", "note": "(stereo not drawn)", "cytotoxicity": "20.5%"}, {"molecule": "COc1cc(C(=O)Nc2nc3ccccc3[nH]2)cc(OC)c1OC", "cytotoxicity": "-3.2%"}, {"molecule": "COc1cccc(OCCSc2nnc3sc4ccccc4n23)c1", "cytotoxicity": "12.4%"}, {"molecule": "Cc1ccccc1-c1nc(CN2CCCC(C(=O)NCc3cccnc3)C2)c(C)o1", "note": "(stereo not drawn)", "cytotoxicity": "-7.7%"}, {"molecule": "CC1=C(C)CC(C(=O)NCC(=O)c2ccccc2)C(C(=O)O)C1", "note": "(stereo not drawn)", "cytotoxicity": "-5%"}, {"molecule": "CCn1ncc(C2=NOC(C(=O)NCC(C)C)C2)c1C", "note": "(stereo not drawn)", "cytotoxicity": "1.4%"}, {"molecule": "CC(=O)c1cn(CC(=O)Nc2ccccc2C)c2ccccc12", "cytotoxicity": "-1.9%"}, {"molecule": "Cc1[nH]nc(SCC(=O)N2CCC(C)CC2)c1[N+](=O)[O-]", "cytotoxicity": "0.7%"}, {"molecule": "CCCCn1c(N)c(N(CC)C(=O)c2ccc3c(c2)S(=O)(=O)c2ccccc2C3=O)c(=O)[nH]c1=O", "cytotoxicity": "-1.2%"}, {"molecule": "C[N+]1(CC(=O)Nc2ccc(F)cc2)CCN(C(=O)c2ccco2)CC1", "cytotoxicity": "15.7%"}, {"molecule": "CCN(CC)c1nc(N)nc(NS(=O)(=O)c2ccc(Cl)cc2)n1", "cytotoxicity": "51.4% (active)"}, {"molecule": "CCN(CC)c1ccc(NC(=O)c2cccc(OC)c2)c(C)c1", "cytotoxicity": "16.9%"}, {"molecule": "COC(=O)c1ccc(C)c(NS(=O)(=O)c2ccc(OC)c(OC)c2)c1", "cytotoxicity": "4%"}, {"molecule": "O=C(CCl)N(c1ccccc1)c1c[nH]c2ccccc12", "cytotoxicity": "71% (active)"}, {"molecule": "COC(=O)C(NC(=O)c1ccco1)(Nc1nc(C2CC2)cs1)C(F)(F)F", "note": "(stereo not drawn)", "cytotoxicity": "1.9%"}, {"molecule": "Cn1c(-c2sc(=S)n(-c3ccccc3)c2N)nc2ccccc21", "cytotoxicity": "-7.2%"}, {"molecule": "CC(SC(=S)N1CCOCC1)C(=O)O", "note": "(stereo not drawn)", "cytotoxicity": "7.1%"}, {"molecule": "COc1ccc(NC(=O)c2cc(OC)c(OC)c(OC)c2)cn1", "cytotoxicity": "3.1%"}, {"molecule": "CCOC(=O)c1[nH]c(C)c(C(=O)Nc2cc(Cl)ccc2C)c1C", "cytotoxicity": "52% (active)"}, {"molecule": "Cc1cc(=O)oc2cc(OCC3CC(c4ccc(Cl)cc4)=NO3)ccc12", "note": "(stereo not drawn)", "cytotoxicity": "-6.9%"}, {"molecule": "COC(=O)c1ccccc1NC(=O)CN(c1cc(OC)ccc1OC)S(C)(=O)=O", "cytotoxicity": "-6.6%"}, {"molecule": "Cn1c(=N)n(CC(=O)O)c2ccccc21", "cytotoxicity": "0.2%"}, {"molecule": "C/C=C/COC(=O)c1[nH]c2c(c1C)C(=O)CC(c1ccc(N(C)C)cc1)C2", "note": "(stereo not drawn)", "cytotoxicity": "-0.3%"}, {"molecule": "Cc1ccc(OCc2nn3c(-c4n[nH]c5c4CCC5)nnc3s2)cc1", "cytotoxicity": "3.7%"}, {"molecule": "C(=C\\c1ccccc1)/CSc1nnc(-c2ccccc2)n1Cc1ccco1", "cytotoxicity": "53.5% (active)"}, {"molecule": "Cc1ccsc1C1NC(=O)c2ccccc2N1", "note": "(stereo not drawn)", "cytotoxicity": "7.3%"}, {"molecule": "COc1ccc(C2=Nn3c(nnc3-c3ccccc3)SC2)cc1OC", "cytotoxicity": "11.6%"}, {"molecule": "Cc1ccc(S(=O)(=O)Nc2cccc3cccnc23)cc1", "cytotoxicity": "-3%"}]}]}
